# Hits are enriched below; roughly 9% of the tested compounds scored in any of these assays.
# BAZ2B inh – blocks human BAZ2B. AID 504333. Potency, µM (doses to about 114 µM), without a hit: at the highest dose activity change, negative = inhibition, usual class: inhibitors. 4.4% of 360,000 active. Q9UIF8. AlphaScreen BAZ2B-H3K14Ac peptide displacement; note: % is set by controls: 0 for no effect and ±100 for the full control effect; nearly all actives have a fitted effect of over 60% in size
#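 In this displacement format the biotinylated H3(5-23) peptide acetylated at Lys14 serves as ligand at 50 nM, with BAZ2B at 50 nM in PBS pH 7.4 containing 0.01% Tween-20. Donor and acceptor beads are 10 ug/mL final.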
# ALOX12 inh – blocks human arachidonate 12S-lipoxygenase. 1.1% of 580,000 active. Potency, µM (series often up to 108 µM), without a hit: at the top dose activity change, negative = inhibition, hits mostly inhibitors. purified 12hLO, xylenol orange hydroperoxide absorbance. P18054; note: % is set by controls: 0 for no effect and ±100 for the full control effect
#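 Purified human 12hLO (150 nM final) in 25 mM Hepes, 0.01% Triton X-100, pH 7.0 was preincubated 15 min at room temperature with compound. Then 40 uM arachidonic acid was added, 30 min. Hydroperoxide was read by Fe-XO absorbance ratio 573/405 nm.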
# G9a block – G9a (human) methyltransferase inhibition; G9a H3K9 monomethylation, AlphaScreen, 2 h; Potency, µM (top dose mostly 102 µM), for inactives: at the highest dose activity, negative = inhibition, usual class: inhibitors; 8.8% of 350,000 active; AID 504332; note: % is set by controls: 0 for no effect and ±100 for the full control effect; nearly all actives have a fitted effect of over 75% in size
# Target sequence (Q96KQ7 913-1193 limits assumed): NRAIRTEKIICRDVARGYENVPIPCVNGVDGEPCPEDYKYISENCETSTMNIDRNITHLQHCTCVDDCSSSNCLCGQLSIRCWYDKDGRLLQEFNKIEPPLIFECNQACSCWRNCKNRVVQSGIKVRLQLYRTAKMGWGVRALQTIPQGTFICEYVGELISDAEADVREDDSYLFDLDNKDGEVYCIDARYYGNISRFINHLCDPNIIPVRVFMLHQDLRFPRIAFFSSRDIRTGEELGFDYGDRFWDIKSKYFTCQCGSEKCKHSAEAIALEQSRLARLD
#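 Enzyme 20 nM + cpd, 15 min RT; add b-H3K9 pep 500 nM / SAM 20 uM; 2 h RT; anti-H3K9me1 Ab 0.5 ug/mL + SA donor / anti-rabbit acceptor beads 20 ug/mL each, 10 min; AlphaScreen read.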
# PLK1 PBD inh – PLK1 (human) polo-box domain binding inhibition; P53350; Plk1 PBD binding of FITC phosphopeptide, fluorescence polarization; Potency, µM, for inactives: max response, negative = inhibition, usual class: inhibitors; 2.8% of 360,000 active; note: series mostly up to about 57 µM; % is set by controls: 0 for no effect and ±100 for the full control effect; nearly all actives have a fitted effect of over 65% in size
# JMJD2A Tudor inh – blocks the human JMJD2A Tudor domain; O75164; AlphaScreen JMJD2A-Tudor / H3K4me3 peptide binding; Potency, µM (titrated, usually from 114 µM), for inactives: at the highest dose activity change, negative = inhibition, actives largely listed as inhibitors; 4.4% of 390,000 active; AID 504339; note: % is set by controls: 0 for no effect and ±100 for the full control effect; nearly all actives have a fitted effect of over 50% in size
# HP1b chromo inh – inhibitors of HP1-beta chromodomain binding to methylated histone tails; 0.56% of 390,000 active; AlphaScreen HP1-beta / biotin-H3K9me3 peptide binding; Potency, µM (series often up to 114 µM), for the others: top-dose activity change, negative = inhibition, most hits filed as inhibitors; AID 540317; P83916; note: nearly all actives have a fitted effect of over 70% in size
# Target sequence (P83916 whole entry, looked up): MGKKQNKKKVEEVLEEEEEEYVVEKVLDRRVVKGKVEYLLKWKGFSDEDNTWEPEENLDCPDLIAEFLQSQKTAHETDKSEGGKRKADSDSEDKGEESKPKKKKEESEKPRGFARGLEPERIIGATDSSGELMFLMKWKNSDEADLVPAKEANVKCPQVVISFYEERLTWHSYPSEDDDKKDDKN
#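 Compound inhibition of the preformed complex between 50 nM HP1-beta and 50 nM biotinylated H3K9me3 peptide was read by AlphaScreen. Buffer was PBS pH 7.4 with 0.01% Tween-20. Incubations ran 30 min at room temperature, with 10 ug/mL donor/acceptor beads.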
# An asterisk follows results filed as active; u = inconclusive; x = no result given; ! = a repeat was not active; [ ] = remark or other dose. Calls come from the whole dose curve; as a rule, active = well fitted curve in the direction sought with a large enough effect; inconclusive = small, poorly fitted or top-dose-only effect, or another doubt; inactive = no such curve, though single readings can be large; an effect the other way counts as inactive or inconclusive. Potency is the fitted concentration of half-maximal effect.
SMILES,BAZ2B inh,ALOX12 inh,G9a block,PLK1 PBD inh,JMJD2A Tudor inh,HP1b chromo inh
C/C(=N\NS(=O)(=O)c1ccc(Cl)c([N+](=O)[O-])c1)c1ccc(C)o1,79.4µM*,u,-36.3%[12.7 µM],u,u,42.9%
Cc1ccc(NCC(=O)Nc2cccc(S(=O)(=O)N(C)C)c2)cc1S(=O)(=O)N1CCCCCC1,-7.4%,-10.5%,u,1.9%,-33.1%,-12.3%
CNC[C@H](Cc1ccccc1)NC[C@@H](Cc1cccc2ccccc12)NCCc1ccc(C)cc1,u,u,u,-6.0%,u,6.4%
CCOc1cc(C(=O)Nc2cc3c(cc2N2CCOCC2)n(C)c(=O)n3C)cc(OCC)c1OCC,-32.9%,0.0%,13.6%,13.4µM*,25.1µM*!,16.9%
CC(Oc1ccccc1)C(=O)Nc1cccc(-c2cn3cccnc3n2)c1 (stereo not drawn),-0.3%,u,-1.9%[59 µM],x,-12.9%,18.6%[57 µM]
O=[N+]([O-])c1cccc2cnccc12,x,-5.4%,x,-11.4%,-8.3%,23.7%[57 µM]
O=C(Nc1ccccc1Cl)c1sc2cccc(Cl)c2c1Cl,0.1%,-3.3%,-3.2%[59 µM],x,-1.0%,25.7%
O=c1cc(CO)oc(C(Nc2ccccn2)c2ccccc2F)c1O (stereo not drawn),x,u,x,u,22.4µM*,u
CCOC(=O)c1nc(-c2ccccc2)oc1N(C)C,-31.0%,0.0%,8.8%[12.7 µM],-4.5%,-16.8%,17.4%
CCc1nnc(SCC(=O)Nc2ccc(C(C)=O)cc2)nc1CC,56.2µM*,0.0%,-6.0%[12.7 µM],-16.3%,-15.6%,-0.6%
CCOC1=C/C(=C/c2c(N)n3nc(-c4ccccc4)sc3nc2=O)C=CC1=O,39.8µM*,u,39.8µM*,19.8%,-32.2%,1.1%
COc1cccc(OCCOc2ccc(/C=C3\C(=N)N4N=C(S(C)(=O)=O)SC4=NC3=O)cc2OC)c1,79.4µM*,u,39.8µM*,u,56.2µM*,-2.9%
COc1ccc(NC(=O)CN(C)C(=O)CCCc2c[nH]c3ccccc23)cc1,u,1.1%,44.7µM*,1.9%,u,-5.4%
Cc1cc(C)c(C#N)c(SCC(=O)Nc2cccc(S(=O)(=O)N3CCCC3)c2)n1,-2.9%,8.4%,50.1µM*,-10.1%,-8.2%,41.8%
O/N=C1/CCc2nonc2/C1=N/O,10µM*,11.9%,0.708µM*,-9.5%,u,13.4%
COc1ccc(OC)c(NC(=O)CNC(=O)Cn2cnc3ccccc3c2=O)c1,6.6%,0.0%,20.3%[59 µM],2.4%,7.2%,22.7%
CN(C)c1ccc(C2C3C(=O)NC(=O)C3ON2c2ccc(Cl)cc2)cc1 (stereo not drawn),50.1µM*,253.8%,u,u,56.2µM*,-17.4%
C[n+]1ccc(/C=C/c2ccccc2O)c2ccccc21,u,u,25.1µM*,-19.5%,u,-18.5%
CCc1ccc(NC(=O)N(Cc2cn(CC)c3ccccc23)C2CCCCC2)cc1,x,-4.9%,-39.9%[59 µM],x,-31.3%,19.7%
O=C(COc1ccccc1[N+](=O)[O-])N/N=C/c1ccncc1,-32.7%,3.4%,13.0%[59 µM],-7.2%,-4.9%,1.7%
CCOC(=O)Nc1ccc2c(c1)N(C(=O)N1CCN(C)CC1)c1ccccc1CC2,-13.4%,-5.8%,-0.9%,-10.6%,-10.9%,0.3%
CC1CCCCC1NC(=O)CNC(=O)c1cccs1 (stereo not drawn),-1.0%,18.8%,14.1µM*,-1.0%,12.4%,19.7%

# Source: PubChem BioAssay (National Center for Advancing Translational Sciences (NCATS))
